Sampled rows, rich in hits. Any-hit rate of the full collection: about 2.8%.
dFosB act-1: enhances mouse delta FosB homodimer DNA binding; P13346; 340,000 tested, 0.99% active; activation, % at 25 µM; purified delta FosB, TAMRA-CDK5 oligo fluorescence polarization; percent of positive-control signal above neutral wells;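 active = mean activation above about 17%, with every replicate also reaching it, limit read from the data, passing the limit was not always enough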
Target sequence (P13346 whole entry, looked up): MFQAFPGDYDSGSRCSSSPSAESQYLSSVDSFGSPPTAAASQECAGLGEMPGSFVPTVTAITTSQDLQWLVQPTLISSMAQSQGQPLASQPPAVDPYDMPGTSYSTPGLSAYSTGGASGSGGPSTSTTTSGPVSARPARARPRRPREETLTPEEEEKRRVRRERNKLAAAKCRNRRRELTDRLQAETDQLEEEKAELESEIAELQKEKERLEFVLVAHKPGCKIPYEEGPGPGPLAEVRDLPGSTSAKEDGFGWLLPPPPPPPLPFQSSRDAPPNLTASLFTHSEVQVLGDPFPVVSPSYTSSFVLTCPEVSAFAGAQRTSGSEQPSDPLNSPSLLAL
SIRT5 inh: sirtuin-5 (human) deacylase inhibition. Q9NXA8. Purified SirT5, succinyl-peptide AMC, trypsin-coupled fluorescence. inhibition, % at 15 µM. 330,000 tested, 1.1% active. AID 652115; in the data active = inhibition above about 15%
PvdQ inh: P. aeruginosa PvdQ acylase inhibition | purified PvdQ acylase, fluorescence plate reader | inhibition, % at 10 µM | 340,000 tested, 0.063% active; in the data active = inhibition above about 30%, passing the limit was not always enough;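 note: 0% = vehicle neutral wells and 100% = reference inhibitor wells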
PglD inh: inhibitors of Campylobacter jejuni PglD acetyltransferase | 360,000 tested, 0.098% active | AID 602405 | purified PglD enzyme, DTNB colorimetric CoA detection | inhibition, % at 12.5 µM; in the data active = inhibition above about 16%, passing the limit was not always enough
CDK5 p35 inh: blocks human CDK5/p35 kinase activity | Q00535+Q15078 | Recombinant CDK5/p35, ADP-Glo luminescence, 60 min | inhibition, % at 10 µM | 330,000 tested, 0.01% active | AID 488839;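 active = highest replicate inhibition of at least 50% and at least 75% of replicates reaching 50%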;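 note: plate controls were DMSO neutral control for no effect and GW8510 at 10 µM for full effect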
FGF22 binding: FGF22 (human) thermal shift binding; Q9HCT0; recombinant FGF22 thermal shift, SYPRO orange fluorescence; percent of sucrose octasulfate shift, DMSO zero; activity (Tm shift, normalised), % at 9.99 µM; 340,000 tested, 1.5% active;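 active = mean Tm shift, scaled 0 neutral to 100 positive control, at about 1.3% or above, every replicate too, limit read from the data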
Target sequence (Q9HCT0 whole entry, looked up): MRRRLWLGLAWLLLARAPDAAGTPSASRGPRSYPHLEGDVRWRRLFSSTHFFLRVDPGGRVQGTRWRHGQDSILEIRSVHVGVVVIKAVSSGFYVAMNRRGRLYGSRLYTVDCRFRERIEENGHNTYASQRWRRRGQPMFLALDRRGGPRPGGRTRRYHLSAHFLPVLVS
dFosB act-2: activators of mouse delta FosB homodimer DNA binding; shares compounds with dFosB act-1; purified delta FosB, TAMRA-CDK5 oligo fluorescence polarization; normalised: neutral wells 0, positive control 100; activation, % at 24.9 µM; 2,400 tested, under 10 active; AID 588690;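 active = highest replicate activation at or above 34% and every replicate reaching that threshold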;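 note: higher polarization means more probe DNA bound by delta FosB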
* marks the source's active call; other numbers are inactive results.

COc1ccc(Br)cc1-c1noc(-c2ccccc2)n1 was read as dFosB act-1 27*, PvdQ inh -21, PglD inh -1, CDK5 p35 inh -3 and dFosB act-2 inconclusive.
Screening O=C(CSc1nc2sc3c(c2c(=O)n1-c1ccccc1)CCCC3)NCc1ccco1 returned dFosB act-1 52*, PvdQ inh -4, PglD inh 10, CDK5 p35 inh -1, FGF22 binding 0 and dFosB act-2 8.
For CCOC(=O)c1ccc2c(c1)C(=O)N(C1CCCCC1)C2=O the results were dFosB act-1 -10, SIRT5 inh 0, PvdQ inh -10, CDK5 p35 inh -1 and FGF22 binding 0.
For CCN(CC)CCN1C(=O)c2cccc3cc(N)cc(c23)C1=O the results were dFosB act-1 24*, SIRT5 inh 4, PvdQ inh 15, PglD inh 2, CDK5 p35 inh 1, FGF22 binding 0 and dFosB act-2 -4.
For Cc1cccc(-n2c(O)c(C=NCc3ccccn3)c3ccccc3c2=O)c1 the results were dFosB act-1 0, SIRT5 inh 0, PvdQ inh 6, CDK5 p35 inh 2 and FGF22 binding 0.
For Cn1c(N)c(C(=O)COC(=O)C2CCC(C(C)(C)C)CC2)c(=O)n(C)c1=O (configuration not stated) the results were dFosB act-1 -1, PvdQ inh -9, PglD inh -8 and CDK5 p35 inh 0.
Screening O=C(Nc1ccc2c(c1)[C@H]1C[C@H](CC(=O)N3CCOCC3)O[C@H](CO)[C@H]1O2)C1CCC1 returned PglD inh 8 and FGF22 binding 0.
For COc1ccc(S(=O)(=O)N(C)C[C@@H]2Oc3c(NC(=O)C4CC4)cccc3C(=O)N([C@H](C)CO)C[C@H]2C)cc1 the results were SIRT5 inh -3, PglD inh -3 and FGF22 binding 0.
Screening C[C@H]1CN([C@@H](C)CO)C(=O)Cc2cc(NS(=O)(=O)c3cccs3)ccc2O[C@H]1CN(C)Cc1ccc(Cl)c(Cl)c1 returned SIRT5 inh -1, PglD inh 3 and FGF22 binding 0.
Screening CO[C@@H]1CC[C@H]2CCOc3ccc(C#N)cc3C(=O)N(C)C[C@H](C)C(=O)N(C)C[C@@H]1O2 returned SIRT5 inh 1, PglD inh -1 and FGF22 binding 0.
COc1ccc(/C=C/C(=O)Nc2ccc(-n3nncc3-c3ccc(OC)c(OC)c3)cc2)cc1OC was read as dFosB act-1 46*, SIRT5 inh 0, PvdQ inh -5, PglD inh 5, CDK5 p35 inh -1, FGF22 binding 0 and dFosB act-2 -2.
For CN(C)CC(=O)N1[C@H](CO)[C@@H](c2ccccc2)C12CN(C(=O)c1ccccc1)C2 the results were SIRT5 inh -3 and FGF22 binding 0.
Screening O=C(Nc1nccs1)c1cc(-c2ccccn2)nc2c(Cl)cccc12 returned dFosB act-1 39*, SIRT5 inh -13, PvdQ inh -6, PglD inh 3, CDK5 p35 inh 1, FGF22 binding 0 and dFosB act-2 4.
For O=C(Nc1ccc2c(c1)OCCO2)C(c1ccnc2ccccc12)N1CCN(c2ccc(C(F)(F)F)cn2)CC1 (configuration not stated) the results were SIRT5 inh -2, PglD inh 0 and FGF22 binding 0.
For COC(=O)c1ccc(NC(=O)c2cccc(NC(=O)c3ccco3)c2)cc1 the results were dFosB act-1 17*, SIRT5 inh -2, PvdQ inh -8, PglD inh -2, CDK5 p35 inh -1, FGF22 binding 0 and dFosB act-2 4.
For CCOc1ccccc1CNC(=O)CCNC(=O)Cn1ccc2ccccc2c1=O the results were dFosB act-1 23*, PvdQ inh 7, PglD inh 3, CDK5 p35 inh 2 and dFosB act-2 2.
`COc1ccc(OC)c(NC(=O)COC(=O)C2CCC2)c1` gave dFosB act-1 -8, SIRT5 inh -1, PvdQ inh -12, PglD inh 0, CDK5 p35 inh -9 and FGF22 binding 0.
`Cc1noc(C)c1NC(=O)Nc1ccc2c(c1)C(=O)N([C@H](C)CO)C[C@H](C)[C@@H](CN(C)Cc1ccc3c(c1)OCO3)O2` gave SIRT5 inh 3, PglD inh -1 and FGF22 binding 0.
For C[C@H](CO)N1C[C@H](C)[C@@H](CN(C)C)OCCCC[C@H](C)Oc2ccc(NC(=O)CCC(F)(F)F)cc2C1=O the results were PglD inh -2 and FGF22 binding 0.
Screening O=C(Nc1nnc(-c2ccccc2SCc2ccccc2)s1)Nc1ccccc1F returned dFosB act-1 91*, PvdQ inh -6, PglD inh 7 and dFosB act-2 -8.
`O=C(NCc1ccccc1)[C@H]1[C@H](CO)[C@H]2Cn3c(cccc3=O)[C@@H]1N2` gave SIRT5 inh -3, PglD inh 4 and FGF22 binding 0.
Screening O=C(Nc1cccnc1)c1cc(-c2cccc(Cl)c2)on1 returned dFosB act-1 57*, SIRT5 inh -2, PvdQ inh -12, PglD inh -1, CDK5 p35 inh 0, FGF22 binding 0 and dFosB act-2 2.
For CN(C)CC(=O)N1[C@@H]2Cn3c(ccc(-c4cccnc4)c3=O)[C@H]1[C@@H](C(=O)NC1CCCC1)[C@@H]2CO the results were SIRT5 inh -27.
Screening O=C1CC(c2ccccc2F)c2c(c3ccccc3[nH]c2=O)O1 (configuration not stated) returned dFosB act-1 6, SIRT5 inh 0, PvdQ inh -7, CDK5 p35 inh -1 and FGF22 binding 0.
For NC(=O)Cc1ncc(C(F)(F)F)cc1Cl the results were dFosB act-1 -1, SIRT5 inh 2, PvdQ inh 1, CDK5 p35 inh 0 and FGF22 binding 0.
Screening COc1ccc(Cl)c2sc(N(CCN(C)C)C(=O)CCS(=O)(=O)c3ccc(C)cc3)nc12 returned dFosB act-1 82*, SIRT5 inh -2, PvdQ inh -6, CDK5 p35 inh 2, FGF22 binding 0 and dFosB act-2 3.
CC(C)NC(=O)N(C)C[C@@H]1Oc2ccc(NC(=O)Nc3ccccc3)cc2C(=O)N([C@H](C)CO)C[C@@H]1C was read as SIRT5 inh -4, PglD inh 0 and FGF22 binding 0.
COc1ccc(/C=N\NC(=O)c2cc(OCC(F)(F)F)ccc2OCC(F)(F)F)cc1 was read as dFosB act-1 18*, PvdQ inh -9, CDK5 p35 inh 0 and dFosB act-2 -1.
